# This is a sample that favours compounds with a hit; in the whole collection about 19% have one here.
# DT40 TDP1 no CPT: qHTS for Inhibitors of human tyrosyl-DNA phosphodiesterase 1 (TDP1): qHTS in cells in absence of CPT; DT40 Tdp1-/- hTDP1 cells, no CPT, ATP luminescence, 48 h; Potency, µM (top dose mostly 46.2 µM), usual class: inhibitors; 420,000 tested, 15% active; AID 686978, 2013; note: nearly all actives have a fitted effect of over 55% in size
#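 Readout: luminescence from CellTiter-Glo after 30 min in the dark at RT. Cells: DT40 Tdp1-/- with stable hTDP1, 400/well. Exposure: compounds alone, ≥48 hr, 37 °C.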
# HT1080NT lethal: qHTS for induction of synthetic lethality in tumor cells producing 2HG: qHTS for the HT-1080-NT fibrosarcoma cell line; HT-1080-NT fibrosarcoma viability, CellTiter-Glo ATP luminescence, 48 h; Potency, µM (top dose mostly 46.1 µM), hits mostly cytotoxic; 360,000 tested, 1.6% active; AID 686970, 2013;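 note: NT is the 2HG producing partner of a matched IDH1 knockdown line; nearly all actives have a fitted effect of over 55% in size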
#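 Toxicity toward the 2HG-producing NT line was scored as %Activity, normalised to DMSO and no-cell wells, from CellTiter-Glo luminescence after 48 hours' treatment.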
# TDP1 cell CPT: qHTS for Inhibitors of human tyrosyl-DNA phosphodiesterase 1 (TDP1): qHTS in cells in presence of CPT; chicken DT40 Tdp1-/-;hTDP1 cells + 20 nM CPT, ATP luminescence, 48 h; Potency, µM (highest dose often 46.2 µM), hits mostly inhibitors; 420,000 tested, 12% active; note: nearly all actives have a fitted effect of over 55% in size
#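 Cell growth measured by CellTiter-Glo luminescence after a minimum 48 h, 37 C compound exposure with 20 nM CPT in Tdp1-knockout DT40 cells stably expressing hTDP1, seeded 400/well; qHTS titration format.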
# IL1B secr inh: qHTS for Inhibitors of Inflammasome Signaling: IL-1-beta AlphaLISA Primary Screen | activity change, % at 57.5 µM | AID 743279, 2014 | 360,000 tested, 4.7% active | THP-1 LPS/ATP IL-1B secretion, AlphaLISA, 16 h; stronger effect = lower value; in the data active = activity change below about -50%; inconclusive = mostly about -30% to -49%
#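 Secreted IL-1B measured by AlphaLISA bead assay after 16 h compound exposure of THP-1 cells; compounds (final up to 57.5 uM) added 1 h before LPS (250 ng/mL) and ATP (1.25 mM) stimulation; lower signal means less secretion.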
# ELG1 repair inh: qHTS screen for small molecules that inhibit ELG1-dependent DNA repair in human embryonic kidney (HEK293T) cells expressing luciferase-tagged ELG1 | HEK293T ELG1-luciferase reporter, luminescence, 16 h; DNA damage induced by 5-fluorouridine | Potency, µM (titrated, usually from 46.1 µM), actives largely listed as inhibitors | 330,000 tested, 2.3% active | AID 504467, 2011; note: nearly all actives have a fitted effect of over 55% in size
#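 5-Fluorouridine DNA damage + compound/DMSO, 2,000 cells/well, 16 h, 37 °C/5% CO2. ONE-Glo, 30 min RT, luminescence. Readout = decrease in reporter signal.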
# HT1080 IDH1KD tx: qHTS for induction of synthetic lethality in tumor cells producing 2HG: qHTS for the HT-1080-IDH1KD cell line | HT-1080 IDH1 knockdown viability, ATP luminescence, 48 h | Potency, µM (titrated, usually from 46.1 µM), actives largely listed as cytotoxic | 360,000 tested, 2% active
#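 Cytotoxicity counter-line: IDH1KD HT-1080, 48 h, CellTiter-Glo. Curves classed by r2, magnitude and activity.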
# A number is an active result; – = inactive; ? = inconclusive; · = not tested or not shown; ! = not active in a repeat; [ ] = another dose, or the depositor's remark. Unless noted, calls come from the whole dose curve; as a rule, active = well fitted curve in the direction sought with a large enough effect; inconclusive = small, poorly fitted or top-dose-only effect, or another doubt; inactive = no such curve, though single readings can be large; an effect the other way counts as inactive or inconclusive.
SMILES,DT40 TDP1 no CPT,HT1080NT lethal,TDP1 cell CPT,IL1B secr inh,ELG1 repair inh,HT1080 IDH1KD tx
O=C(CSc1nc2ccccc2n1Cc1ccccc1Cl)NCc1ccccc1,23µM,·,15µM,·,·,·
CCOC(=O)c1ccc(N2N=C(C)/C(=C/C=C/c3ccco3)C2=O)cc1,?,–,?,–,–,–
COc1ccc(C(=O)N2CCN(C(C)=O)CC2)cc1S(=O)(=O)N1CCOCC1,–,–,–,–,–,–
CCOC(=O)c1ccc(NC(=O)COc2ccc(CNCCO)cc2OCC)cc1,–,?,–,-102,–,?
N#Cc1c(N)nc2c3c(sc(=N)c2c1N)NC(=O)CC3c1ccccc1 (stereo not drawn),?,?,–,?,–,?
CCOc1ccc(N=c2oc3cc(O)ccc3cc2C(=O)NCC2CCCO2)cc1 (stereo not drawn),–,–,–,–,2.1µM,–
O[C@@H]1C[C@H](c2ccc(Cl)cc2)N(Cc2cccs2)C[C@H]1n1cc(C2CC2)nn1,?,–,–,–,·,–
O=C(NCc1ccccc1)C(c1ccc(C(F)(F)F)cc1)n1c(=O)c(-c2cc3ccccc3[nH]2)nc2ccccc21 (stereo not drawn),15µM,?,?,–,·,?
Cc1ccccc1NC(=O)C(Cc1ccccc1)N1Cc2ccccc2C1=O (stereo not drawn),–,·,–,·,·,·
Cc1cccc(OCC(=O)Nc2ccc(S(=O)(=O)N(Cc3ccccc3)c3ccccc3)cc2)c1,3.26µM,·,10.3µM,·,·,·
COc1ccccc1C(=O)N/C(=C\c1cn(C)c2ccccc12)C(=O)N1CCCC1,–,–,?,–,–,–
COc1cccc(N(CC(=O)NCCSc2ccccn2)S(=O)(=O)c2ccccc2)c1,?,–,–,-59,?,–
COc1ccc2c(c1OC)C(=O)N1N=C(c3ccc(-c4ccccc4)cc3)CC21 (stereo not drawn),?,–,–,–,–,–
O=C(NCCS(=O)(=O)c1ccc(Br)cc1)c1c(F)cccc1F,–,–,–,–,–,–
CC1CCCCC1NC(=O)C1CC(=O)N(Cc2ccccc2)C1 (stereo not drawn),12µM,–,13µM,–,–,–
CN1CCN(C(=O)c2cc([N+](=O)[O-])ccc2Cl)CC1,–,–,–,–,–,–
Cc1nn(-c2ccc(N3CCCC3)nn2)c(C)c1CCC(=O)Nc1ccc(F)c(Cl)c1,25.9µM,·,18.4µM,·,·,·
O=C(CSc1nnc(CNC(=O)c2ccccc2F)n1-c1ccccc1)Nc1ccccc1F,–,·,–,·,·,·
COc1cc(C)ccc1OCc1cc(C(=O)NC(c2ccccn2)C(F)(F)F)no1 (stereo not drawn),?,–,0.651µM,–,·,–
COc1ccc(NC(=O)N2CCCC3(CCN(C(=O)c4csnn4)CC3)C2)cc1,–,·,–,·,·,·
O=C(c1ccc2c(c1)OCO2)C1CCCN(Cc2cn[nH]c2-c2cccc(F)c2)C1 (stereo not drawn),?,–,?,-92,?,–
CCOC(=O)c1c(C)n(C)c2ccc(OCC(O)CN3CCN(C)CC3)cc12 (stereo not drawn),–,–,–,–,–,–
CC1CCCCN1CCCNC(=O)CCCN1C(=O)c2cccnc2Sc2ccccc21 (stereo not drawn),–,–,–,–,–,–
O=C(CSc1ccc(Cl)cc1)Nc1ccc(N2CCN(C(=O)c3ccco3)CC2)cc1,23µM,?,?,-68,?,?
CCc1nn(CC(=O)N2CCCCC2)c(=O)c2cc3sc(C)cc3n12,–,·,–,·,·,·
SMILES,DT40 TDP1 no CPT,HT1080NT lethal,TDP1 cell CPT,IL1B secr inh,ELG1 repair inh,HT1080 IDH1KD tx
COc1cc(/C=N/NC(=O)COc2cc(C)cc(C)c2)ccc1OS(=O)(=O)c1ccc(C)cc1,6.5µM,–,16µM,–,?,–
O=C(N/N=C/c1c[nH]c2ccccc12)c1cccs1,–,–,–,–,?,–
COc1cccc2cc(C(=O)NCc3ccccc3)c(=N)oc12,?,–,21µM,-105,?,–
COc1cccc(N2CC(NC(=O)Cc3cccs3)CC2=O)c1 (stereo not drawn),–,·,–,·,·,·
CCc1c(C)sc2c1CCN(C(=O)Nc1cc(Cl)c(OC)cc1OC)C2c1ccccc1 (stereo not drawn),25.9µM,·,?,·,·,·
COC(=O)c1cn(C(=O)c2ccc(C)c(C)c2)c2ccccc12,21µM,–,?,–,–,–
CC(C)C[C@H](NC(=O)/C=C/[C@H]1O[C@@H](n2ccc(=O)[nH]c2=O)[C@H](O)[C@@H]1O)C(=O)O,–,–,–,–,·,?
CCC(=O)N1CCCC(C)(C(=O)NS(=O)(=O)c2ccccc2Cl)C1 (stereo not drawn),–,–,–,–,·,–
Cc1cccc(OCC(=O)NCC(=O)N/N=C/c2ccccc2)c1,–,–,–,–,–,–
COc1ccccc1-c1ccc(SCc2ccc(C)cc2)nn1,15µM,–,?,–,?,–
COC(=O)C1CSC(C(=O)OC)N1C(=O)CN1CCN(c2ccc(OC)cc2)CC1 (stereo not drawn),–,–,–,–,–,–
O=C(Nc1ccc(OC(F)F)cc1)c1ncc(Cl)c(Cl)c1Cl,–,–,–,-158,–,–
COc1ccc2c(c1)sc1ncc(C(=O)NCc3ccc(OC(C)C)cc3)c(=O)n12,–,·,–,·,·,·
O=C(NCCc1ccccc1)C1Cc2c(-c3ccc4c(c3)OCO4)ccnc2O1 (stereo not drawn),16µM,?,21µM,–,·,?
CCN(CC)c1ccc(/C=N/NC(=S)NCc2ccc(OC)cc2)cc1,?,–,–,?,?,–
CCCNC(=O)CSc1cn(CC(=O)N2CCCCCC2)c2ccccc12,–,·,–,·,·,·
Cc1cc(C(=O)Nc2cccc(-c3nc(CNC(=O)c4sc(C)nc4C)c(C)o3)c2)c(C)o1,21µM,·,–[9.04 µM],·,·,·
N[C@H](CS)C(=O)O,–,·,–,·,·,·
Cc1c(S(=O)(=O)N2CCCCC2)c(=O)n(C)c(=O)n1C,–,–,–,–,–,–
Cn1c(=O)c2c(nc(N3CCCCC3)n2CC(O)COc2ccccc2)n(C)c1=O (stereo not drawn),16µM,–,?,–,–,–
COc1ccc2c(c1)C[C@]1(C)c3ccccc3C(=O)N(Cc3ccccc3)[C@H]21,6.31µM,–,16.4µM,–,·,?
CN(C(=O)c1ccc(NC(=O)C2CCCN(C(=O)OC(C)(C)C)C2)cc1)C1CCCC1 (stereo not drawn),?,–,?,–,?,–
O=C(CCN1CCC(c2ccccc2)C1)c1ccccc1 (stereo not drawn),3.66µM,–,3.66µM,–,–,?

# Compound activity (PubChem BioAssay)
